TNAP act DEA: activators of human TNAP at intermediate phosphate acceptor. P05186. purified TNAP, CDP-star luminescence, 100 mM DEA, 30 min; stronger effect = higher value; scale: 0 levamisole-inhibited, 1 vehicle-only enzyme. activation factor at 20 µM. 64,000 tested, under 10 active. AID 813;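 active = activation factor of at least 2 at 20 µM, relative to controls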
Cav3 T inh: human Cav3.2 channel inhibition, primary screen; O95180; Cav3.2-expressing cells, Fluo-4 calcium fluorescence FDSS; stronger effect = lower value; B-score at 10 µM; 100,000 compounds, 4% hits; AID 449739;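 active = single-dose well whose peak fluorescence ratio is a statistical outlier from its plate by either plate-standardised score or position-corrected B-score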
Target sequence (O95180 whole entry, looked up): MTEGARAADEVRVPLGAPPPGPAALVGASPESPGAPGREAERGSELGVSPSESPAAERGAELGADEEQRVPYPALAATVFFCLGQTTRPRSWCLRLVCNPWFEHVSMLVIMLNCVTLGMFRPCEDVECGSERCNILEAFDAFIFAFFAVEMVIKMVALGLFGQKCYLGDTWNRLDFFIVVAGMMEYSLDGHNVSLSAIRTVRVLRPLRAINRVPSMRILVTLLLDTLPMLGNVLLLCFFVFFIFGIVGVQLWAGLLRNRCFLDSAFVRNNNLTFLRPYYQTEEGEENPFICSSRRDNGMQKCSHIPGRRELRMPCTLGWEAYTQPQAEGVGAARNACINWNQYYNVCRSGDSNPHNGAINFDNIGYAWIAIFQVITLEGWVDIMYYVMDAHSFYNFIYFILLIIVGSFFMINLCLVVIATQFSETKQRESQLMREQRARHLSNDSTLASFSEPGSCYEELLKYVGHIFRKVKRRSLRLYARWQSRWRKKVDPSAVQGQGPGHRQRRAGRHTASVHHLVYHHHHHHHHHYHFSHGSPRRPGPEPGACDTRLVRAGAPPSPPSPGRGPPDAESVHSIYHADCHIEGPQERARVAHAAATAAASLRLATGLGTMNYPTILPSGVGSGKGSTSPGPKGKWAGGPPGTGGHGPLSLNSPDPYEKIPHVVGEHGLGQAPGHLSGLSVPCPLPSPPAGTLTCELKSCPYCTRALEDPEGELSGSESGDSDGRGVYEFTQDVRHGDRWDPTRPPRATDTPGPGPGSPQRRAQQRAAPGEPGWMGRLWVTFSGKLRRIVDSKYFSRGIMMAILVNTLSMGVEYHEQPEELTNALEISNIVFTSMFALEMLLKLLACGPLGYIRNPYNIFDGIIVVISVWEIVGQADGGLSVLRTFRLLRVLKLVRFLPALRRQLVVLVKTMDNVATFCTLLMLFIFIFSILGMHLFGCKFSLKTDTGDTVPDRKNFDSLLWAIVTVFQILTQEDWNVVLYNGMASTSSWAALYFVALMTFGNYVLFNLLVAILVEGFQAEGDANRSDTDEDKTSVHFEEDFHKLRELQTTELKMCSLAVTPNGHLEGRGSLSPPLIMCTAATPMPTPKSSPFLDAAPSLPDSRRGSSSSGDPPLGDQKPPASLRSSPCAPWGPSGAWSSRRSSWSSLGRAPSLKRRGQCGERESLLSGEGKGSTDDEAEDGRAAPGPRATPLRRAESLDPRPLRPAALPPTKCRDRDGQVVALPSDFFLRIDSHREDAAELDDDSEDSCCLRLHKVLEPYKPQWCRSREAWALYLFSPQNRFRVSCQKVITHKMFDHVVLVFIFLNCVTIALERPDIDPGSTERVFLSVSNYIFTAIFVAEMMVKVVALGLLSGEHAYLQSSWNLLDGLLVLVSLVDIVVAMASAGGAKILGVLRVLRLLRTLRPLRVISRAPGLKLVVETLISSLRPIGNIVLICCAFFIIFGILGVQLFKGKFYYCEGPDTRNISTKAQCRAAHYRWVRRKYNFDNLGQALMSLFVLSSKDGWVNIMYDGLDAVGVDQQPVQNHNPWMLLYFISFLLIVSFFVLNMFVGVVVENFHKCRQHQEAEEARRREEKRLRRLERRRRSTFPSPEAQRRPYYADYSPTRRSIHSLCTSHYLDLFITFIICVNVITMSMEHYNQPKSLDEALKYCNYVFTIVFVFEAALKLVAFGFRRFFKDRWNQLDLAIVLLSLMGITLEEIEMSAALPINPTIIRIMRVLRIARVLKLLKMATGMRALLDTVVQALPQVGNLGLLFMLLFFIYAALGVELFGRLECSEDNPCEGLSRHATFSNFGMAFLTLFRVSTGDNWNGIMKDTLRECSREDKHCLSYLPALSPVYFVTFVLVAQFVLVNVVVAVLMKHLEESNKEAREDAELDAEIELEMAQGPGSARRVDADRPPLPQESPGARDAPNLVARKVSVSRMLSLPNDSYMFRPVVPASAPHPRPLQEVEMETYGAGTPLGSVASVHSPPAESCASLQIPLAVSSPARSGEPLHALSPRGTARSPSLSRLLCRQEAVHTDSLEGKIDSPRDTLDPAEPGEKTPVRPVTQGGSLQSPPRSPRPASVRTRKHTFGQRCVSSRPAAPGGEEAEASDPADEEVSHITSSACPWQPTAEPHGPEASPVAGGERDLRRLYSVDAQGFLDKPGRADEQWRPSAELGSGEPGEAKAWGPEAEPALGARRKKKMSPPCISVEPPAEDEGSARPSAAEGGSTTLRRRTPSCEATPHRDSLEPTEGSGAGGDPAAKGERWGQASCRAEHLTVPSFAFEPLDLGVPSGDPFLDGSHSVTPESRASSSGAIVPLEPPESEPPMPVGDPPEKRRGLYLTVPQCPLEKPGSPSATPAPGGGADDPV
PostGolgi ctrl: yeast control strain growth, post-Golgi counter-screen; efflux-deficient yeast background strain, growth absorbance A615, 16 h; inhibition, % at 10 µM; 98,000 compounds, 5% hits
PostGolgi yeast: growth inhibition of a yeast mutant, post-Golgi transport screen | post-Golgi transport phenotypic cell assay | inhibition, % at 10 µM | 98,000 compounds, 0.9% hits | AID 739;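 note: yeast cells grown in 1536-well plates; yeast grown about 18 h at 30C before absorbance read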
Smad3 FoxH1 inh: inhibitors of human Smad3 transcription factor binding; inhibition, % at 25 µM; AID 630; TR-FRET Smad3/Dy647-FoxH1 peptide binding, europium anti-His; P84022; 88,000 compounds, 0.29% hits;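 active = compounds that reduce the energy-transfer binding signal between the protein and its labelled peptide by more than half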;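 note: 0% = Smad3 plus labelled peptide maximal FRET and 100% = peptide-only background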
DAT uptake mod: changed human dopamine transporter uptake under cocaine IC80; B-score at 10 µM; AID 449768; LLC-PK1 hDAT cells, [14C]-dopamine uptake with cocaine IC80; actives deviate in either direction; Q01959; 110,000 compounds, 1.3% hits;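 active = Z score or B-score, a plate-position-corrected score, falls beyond the plate's 99.7% confidence bounds, in either direction; inactive = both scores lie inside the 99.7% bounds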;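 note: scored against the spread of the other compound wells on the same plate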
The depositor's hits bear a star; / = no result given; [ ] = remark or other dose. A selection: hits, their analogues and other compounds. The true share with any hit is near 8.7%. Cut-off read from the data, not from the text of the source, unless noted: active = inhibition above about 30%; inactive = the rest.

SMILES	TNAP act DEA	Cav3 T inh	PostGolgi ctrl	PostGolgi yeast	Smad3 FoxH1 inh	DAT uptake mod
CC1CC(C)(C)CC2(C1)NC(=S)N(c1ccccc1)N2 (configuration not stated)	/	0.8	3	-5	14	-0.022
O=C(NCc1nc2ccccc2[nH]1)C1=C[C@H](C2CCCCC2)C[C@H](OCCCCO)O1	/	-1.3	/	/	/	1.9*
CC(C)OC(=O)c1cc2c(ccn2C)n1CC(=O)N1CCC(Cc2ccccc2)CC1	/	-7.9*	25	-2	-4	2.2*
Cc1nc(NCCc2ccccc2)c2oc3ccccc3c2n1	/	-1.9	51*	18	5	1.1
COc1ccc(NC(=O)c2ccccc2NC(=O)CSc2ccc(C)cc2)cc1	/	-0.17	9	-1	/	-0.67
Cc1ccc(NC(=S)NNC(=O)C2CC2c2ccc(C)cc2)cc1 (configuration not stated)	/	-6.7*	/	/	-1	0.35
COC(=O)[C@@H](NC(=O)O[C@H]1C(=O)c2ccc(OC)cc2O[C@@H]1c1ccc2c(c1)OCO2)C(C)C	/	-1.5	/	/	/	-0.1
CCCC(=NCC(=O)O)C1=C(O)C(C(=O)OC)C(C)(C)CC1=O (configuration not stated)	1	1	-2	-3	4	-0.15
COc1ccc2c(c1OC)CN(C)CCc1cc3c(cc1C(O)C2)OCO3 (configuration not stated)	1	0.34	10	5	3	-0.52
O=C(COC(=O)c1cccc(S(=O)(=O)N2CCOCC2)c1)Nc1ncc(C(F)(F)F)cc1Cl	/	0.53	-8	4	0	-1.8
CCn1c(COc2ccc(C)cc2)nnc1SCc1nc2ccccc2[nH]1	/	-0.73	8	-1	-16	0.67
Cc1ccccc1N(CC(=O)N/N=C/c1cc(C)n(-c2ccccc2C)c1C)S(C)(=O)=O	/	-9.8*	7	-1	/	-2.7*
O=C(CN1CCN(C(c2ccccc2)c2ccccc2)CC1)NC(=O)NCc1ccco1	0.9	-5.1*	36*	5	/	0.096
COc1ccc2[nH]c(=O)c(CN(Cc3nnnn3Cc3ccc(F)cc3)CC3CCCO3)cc2c1 (configuration not stated)	0.9	-0.38	7	28	1	1
NC1=NC[C@H](Cc2ccccc2)N1CCCCC1CCCCC1	/	-0.0054	/	/	/	-3*
Cc1[nH]c(=O)c(C(=O)/C=C/c2ccccc2F)c2c1CCCC2	/	0.99	30*	3	/	-0.57
CC(=O)Nc1nc2n(n1)C(c1ccc(Cl)cc1)C=C(C)N2 (configuration not stated)	0.9	0.63	9	5	63*	1.6
O=C(NCc1ccc(F)cc1)c1cnn2ccccc12	/	0.82	8	-6	4	-0.45
Cn1c(N2CCCCC2)nc2c1c(=O)[nH]c(=O)n2C	0.9	0.23	2	6	12	-0.7
O=P(O)(O)CCP(=O)(c1ccccc1)c1ccccc1	0.9	0.00048	6	2	12	-2.5*
Nc1nc(Cn2nnc(-c3ccccc3Cl)n2)nc(N2CCOCC2)n1	1	-0.38	9	-3	6	0.76
COc1ccc(N2CCN(C(=O)CCNS(=O)(=O)c3cccs3)CC2)cc1	/	0.39	2	9	-16	11*
Cc1cc(N2CCOCC2)cc(C)[n+]1[O-]	0.9	0.26	2	11	-1	-0.74
CC(=O)N1CCN(c2ccc(OC[C@H]3CO[C@](Cn4ccnc4)(c4ccc(Cl)cc4Cl)O3)cc2)CC1	/	-0.66	/	/	/	3.8*
CC1C2Cn3c(nc4ccccc43)C1N(C(C)C)O2 (configuration not stated)	/	0.034	/	/	/	-0.21
SMILES	TNAP act DEA	Cav3 T inh	PostGolgi ctrl	PostGolgi yeast	Smad3 FoxH1 inh	DAT uptake mod
O=C(NCc1ccccc1Cl)c1ccc(Cn2cc(C(F)(F)F)ccc2=O)cc1	/	-0.93	6	-3	/	0.66
CCOC(=O)c1cnc(SC)nc1Nc1cccc(F)c1	1	0.64	-21	18	3	-1.7
CCCCC1CCC(c2nc(-c3ccccn3)no2)CC1 (configuration not stated)	1	-1.4	38*	-6	-1	-0.56
CCOC(=O)C1=C(C)n2c(s/c(=C/c3cccc([N+](=O)[O-])c3)c2=O)=NC1c1ccc(O)c(OC)c1 (configuration not stated)	/	-1.8	39*	61*	7	-0.18
NS(=O)(=O)c1ccc(Nc2nc(-c3ccc(O)cc3O)cs2)cc1	/	-0.63	13	-1	8	-0.17
O=C(O)c1cc(-c2ccc(Cl)cc2)n[nH]1	0.4	0.51	-4	12	-6	-0.69
CCCCn1c(SCC(=O)N2CCC(C)CC2)nc2ccsc2c1=O	/	-1.3	27	7	6	0.13
c1cnc(N2CCSCC2)nc1	1	0.088	8	28	-4	-0.81
Cc1ccc(Oc2cc(N3CCOCC3)nc(-c3ccccc3)n2)cc1	/	1	-1	-4	/	-0.087
Cc1ccc(S(=O)(=O)c2c(N)n(NC(=O)c3ccco3)c3nc4ccccc4nc23)cc1	1	-5.5*	7	14	8	-1.6
c1ccc(-c2nnc(SCc3nc4ccccc4[nH]3)n2Cc2ccco2)nc1	1	0.013	6	-1	-5	2.6
Cc1cc(OCc2nn[nH]n2)c2c(C)c(CC(=O)O)c(=O)oc2c1	0.9	1	9	-10	8	-0.32
COc1ccc(-c2nc3ccccc3n2Cc2ccccc2)cc1	/	-9.9*	55*	20	8	0.67
Nc1ccc(Sc2cnn(-c3ccccc3)c(=O)c2Cl)cc1	/	-0.7	40*	9	/	2
Cc1onc(-c2ccccc2Cl)c1C(=O)OCC(=O)Nc1ccc2c(c1)OCO2	1	-6.3*	8	-9	1	-1.1
COC(=O)Cn1cnc(=O)c(C#N)c1/C=C/N(C)C	0.9	0.44	2	8	/	-0.42
N#CCCSC(=S)[C@@H]1CCCC1=N	/	/	/	/	1	/
Cc1ccc(S(=O)(=O)N2CN(Cc3ccco3)c3nc4ccccc4nc32)cc1C	/	-2.2	32*	-1	-7	0.4
Cc1cccc(C)c1NC(=O)N1CCC(n2c(=O)[nH]c3ccccc32)CC1	/	1.3	33*	-7	3	0.85
CC(C)(C)C1=Nn2c(nnc2-c2n[nH]c3c2CCC3)SC1	1.1	-0.32	8	-1	/	0.041
O=C(Nc1ccc2nc(C3CC3)n(Cc3ccc(F)cc3)c(=O)c2c1)c1ccco1	0.9	-2.4	23	28	-4	0.2
Cc1ccc(Cl)c(OCCCCN(C)Cc2ccccc2)c1	/	-0.44	34*	93*	/	0.2
Cc1ccc(N2CC(C(N)=O)CC2=O)cc1 (configuration not stated)	1	-0.017	16	4	51*	-0.48
Cc1c(C#N)c2ncn(Cc3ccccc3)c(=O)c2n1-c1ccccc1	0.9	1.7	11	11	4	0.33
Cn1c(=O)cc(SCC(=O)NCC2CCCO2)c2ccc(Cl)cc21 (configuration not stated)	0.9	-1.7	/	/	50*[fluorescence artefact?]	-0.27
O=S(=O)(CCSc1nc2ccccc2s1)c1nc2ccccc2s1	/	-0.96	90*	8	4	-1.2
COCCNS(=O)(=O)c1cccc2cccnc12	1	-0.056	2	2	-6	-2.7*
